Source: the OligoGym collection

How the values were obtained:
Assay in all cases: pooled miR-30 sensor sort-seq; sequence = guide strand
Details in all cases: shRNA
SEC22B = target: SEC22B
SEC11C = target: SEC11C
SEC62 = target: SEC62
SEC61B = target: SEC61B
Note: reference of the scale not given here.

Q: How did the sensor-assay potency score (higher = more potent) (SEC22B) turn out when TTCATTTTCAGGACATCTCTTT was run?
A: 0.0656

Q: ATTATTATCTCCTTTAGTCAGA was tested. Which sensor-assay potency score (higher = more potent) (SEC11C) did it give?
A: -0.731

Q: How did the sensor-assay potency score (higher = more potent) (SEC62) turn out when TTATGTACAGAATACACTTTAC was run?
A: -1.09

Q: How did the sensor-assay potency score (higher = more potent) (SEC22B) turn out when TCGTTGTAACACTTCTTCGATA was run?
A: -1.15

Q: For ATGAACTTTGATTACTCTGTGA, which sensor-assay potency score (higher = more potent) (SEC11C) is on record?
A: -0.369

Q: Which sensor-assay potency score (higher = more potent) (SEC61B) does the source give for TGCAACATAAATACAGAAGCGA here?
A: -0.661
